Data on 40 compounds can be found in PubChem BioAssay.

Active and inactive are the calls of the source. How the calls were made is not given here.

In general, inhibition refers to the drop in the measured response relative to a control, in per cent.

The target of this experiment is Pantothenate synthetase (Mycobacterium tuberculosis (strain ATCC 25618 / H37Rv)) (UniProt P9WIL5). The experiment in a line: Coupled enzyme confirmation of inhibitors against recombinant Mtb PanC (AID 375).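 Further: 0% = full reaction with vehicle and 100% = no enzyme background.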 The following applies: coupled enzyme assay; at 10 µM, active compounds read high.
Pantothenate synthetase (Mycobacterium tuberculosis (strain ATCC 25618 / H37Rv)), sequence (P9WIL5 whole entry, looked up): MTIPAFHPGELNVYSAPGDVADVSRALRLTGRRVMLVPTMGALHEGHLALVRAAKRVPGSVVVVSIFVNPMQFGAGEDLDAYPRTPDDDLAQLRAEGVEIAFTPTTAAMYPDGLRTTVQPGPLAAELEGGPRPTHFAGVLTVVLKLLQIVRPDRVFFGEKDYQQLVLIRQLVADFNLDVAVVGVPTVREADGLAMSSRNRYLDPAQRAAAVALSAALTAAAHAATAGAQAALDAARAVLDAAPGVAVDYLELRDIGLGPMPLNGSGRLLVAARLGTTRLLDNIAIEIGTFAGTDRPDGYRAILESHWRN
Consider `c1ccc2[nH]c(CSc3nnc(-c4ccncc4)o3)nc2c1`, for which the inhibition is 4% (inactive). The figure for `CCOC(=O)N1CCC(NC(=O)C2CCN(S(=O)(=O)c3cccc4cccnc34)CC2)CC1` is 0% (inactive); for `CCc1ccc(N2CC34C=CC(O3)C(C(=O)OC)C4C2=O)cc1` (stereo not given) it is 0% (inactive); for `CCCOc1ccc(C2C(C(=O)OC)=CN(CCOC)C=C2C(=O)OC)cc1` it is 1% (inactive). With `COc1ccc(Br)cc1C(=O)Nc1nnn(C)n1`, the inhibition is 0% (inactive). Consider `CC1(C)CC(=O)C2=C(C1)OC(=O)C2(NC(=O)c1cccs1)C(F)(F)F` (stereo not given), for which the inhibition is 1% (inactive). As to `O=C(COc1nnc2ccccn12)N1CCN(S(=O)(=O)c2ccccc2)CC1`, the inhibition was 1% (inactive). The same measure for `COc1ncnc2c1N=C1CC(C)(C)CC(N)=C1S2`: 0% (inactive). In the case of `CN1CCCN(CC(O)COCc2cccs2)CC1` (stereo not given), the inhibition was 0% (inactive).

Regarding `CC(C)c1nc(N2CCN(C(=O)c3ccco3)CC2)c2c3c(sc2n1)CCCC3`, the inhibition is 1% (inactive). The figure for `O=C(c1cnn2c(C(F)(F)F)cc(-c3ccco3)nc12)N1CCc2ccccc2C1` is 3% (inactive). The same measure for `FC(F)(F)c1ccc(Sc2nnc(-c3cccs3)n2CC2CCCO2)nc1` (stereo not given): 0% (inactive). The same measure for `CCOc1ccc(NC(=O)C2CC(=O)N(CC)C(=Nc3ccc4c(c3)OCO4)S2)cc1` (stereo not given): 3% (inactive). As for `COc1cccc(N2CCN(CC(=O)Nc3nnc(-c4ccccc4)s3)CC2)c1`, the inhibition is 3% (inactive). `O=C1CCN(C(=O)c2ccccc2)C2CCCCC12` (stereo not given): the inhibition was 0% (inactive).

Take `CCCCNC(=O)c1c(C)cc(=O)oc1C`: the inhibition was 9% (inactive). The same measure for `O=C(O)CCCc1nc(-c2ccccc2)no1`: 0% (inactive). The figure for `CC1(C)NC(=O)N(CCCOc2ccc(Br)cc2Cl)C1=O` is 0% (inactive); for `COc1ccc(C(=O)Nc2ccc(C)cn2)c(OC)c1` it is 0% (inactive); for `CCN(CC)C(=O)CSc1nnc([C@@H](N)Cc2ccccc2)o1` it is 0% (inactive). The same measure for `Cc1cc(C)c(NC(=O)CSc2nnc(-c3ccncc3)n2Cc2ccco2)c(C)c1`: 0% (inactive); for `Cc1cc(C(=O)NCCCc2ccccc2)no1`: 10% (inactive). Take `O=C(CSCCSCC(=O)c1ccco1)c1ccco1`: the inhibition was 0% (inactive). Turning to `CN1CCC(=C2c3ccccc3CC(=O)c3sccc32)CC1`, the inhibition was 2% (inactive).

For `CCOC(=O)N1CCN(C(=O)c2ccc(CS(=O)(=O)c3ccc(OC)cc3)o2)CC1`, the inhibition is 1% (inactive).

Regarding `Cc1nc2ccc(C(=O)c3ccccc3)cc2[nH]1`, the inhibition was 0% (inactive). The figure for `COC(=O)c1ccc(CSc2nc3ccccc3c(=O)n2Cc2ccco2)o1` is 6% (inactive); for `CC(Sc1nnnn1C)C(=O)Nc1ccc(Oc2ccccc2)cc1` (stereo not given) it is 0% (inactive); for `Cc1nnc(SCC(=O)Nc2nccs2)s1` it is 0% (inactive). The figure for `C/C=C/Cn1c(Br)nc2c1c(=O)[nH]c(=O)n2C` is 0% (inactive).

As to `CC(=O)Nc1cc2c(nc1C)nc(C)n2Cc1ccc(Br)cc1`, the inhibition was 0% (inactive). The same measure for `COCC(=O)Nc1cc(OC)ccc1OC`: 3% (inactive); for `COC(=O)Nc1ccc(S(=O)(=O)N2CCN(c3ccc(F)cc3)CC2)cc1`: 0% (inactive); for `O=C(COc1ccccc1)NCC(c1cccs1)N1CCOCC1` (stereo not given): 4% (inactive). On to `O=S1(=O)C=C(Sc2nnc(-c3ccccc3)o2)c2ccccc21`, for which the inhibition was 3% (inactive). The figure for `CCc1ccccc1NC(=O)C(CC)Sc1nc2cc3c(cc2c(=O)n1Cc1ccco1)OCO3` (stereo not given) is 0% (inactive); for `CCOc1ncccc1C(=O)OCC(=O)Nc1ncc(C(F)(F)F)cc1Cl` it is 1% (inactive). In the case of `CC1CCN(C(=O)Cn2cc3c(n2)CCCC3)CC1`, the inhibition is 0% (inactive). The figure for `C=CCn1c(SCc2cccc(C#N)c2)nnc1-c1ccccc1O` is 0% (inactive); for `Cc1ccc(C(c2sc3nc(C)nn3c2O)N2CC(C)OC(C)C2)cc1` (stereo not given) it is 0% (inactive).
